# Values without a mark were called inactive. For some of these results: Results with a measured potency or affinity are listed apart. The source made the active and inactive calls. Unless noted, the rule behind the calls is not given here.
# Key:
# [1] = antimalarial activity against Dd2 strain (AID 2302;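 active = growth inhibition above 50% at the single 2 µM test dose, taken to imply half-maximal potency below 2 µM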;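 note: 0% = DMSO untreated growth and 100% = chloroquine plus artemisinin killed control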); conditions: P. falciparum Dd2 in RBCs, LDH growth readout, 72 h; at 2 µM; stronger effect = higher value
# [2] = HepG2 cytotoxicity, primary screen, cytotoxicity control for P. falciparum antimalarial project, cell-based, ATP luminescence (AID 2303;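 active = inhibition above 50%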;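 note: 0% = DMSO wells and 100% = digitonin-killed cells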); conditions: HepG2 viability, 24-48 h, at 10 µM, stronger effect = higher value
# [3] = target: L-lactate dehydrogenase (Plasmodium falciparum (isolate CDC / Honduras)) (UniProt Q27743); assay: PfLDH activity inhibition – cell lysate, 3D7 strain, counter-screen for P. falciparum growth inhibition project (AID 2304);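 note: 0% = vehicle and 100% = reference inhibitor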; conditions: P. falciparum 3D7 crude extract, LDH APAD/NBT absorbance; at 2 µM; stronger effect = higher value
# L-lactate dehydrogenase (Plasmodium falciparum (isolate CDC / Honduras)), sequence (Q27743 whole entry, looked up): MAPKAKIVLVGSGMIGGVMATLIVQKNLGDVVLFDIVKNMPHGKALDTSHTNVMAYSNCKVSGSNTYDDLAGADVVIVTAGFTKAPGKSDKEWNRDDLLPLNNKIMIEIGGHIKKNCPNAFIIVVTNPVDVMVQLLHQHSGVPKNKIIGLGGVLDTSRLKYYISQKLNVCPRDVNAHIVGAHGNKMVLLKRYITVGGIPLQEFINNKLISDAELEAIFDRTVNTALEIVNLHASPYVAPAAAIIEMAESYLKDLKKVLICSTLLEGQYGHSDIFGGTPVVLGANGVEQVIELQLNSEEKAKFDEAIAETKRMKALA
# [4] = inhibition of 3D7 malaria parasite growth – strain 3D7 (AID 2306);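 note: 0% = DMSO wells and 100% = chloroquine plus artemisinin control wells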; conditions: P. falciparum 3D7 erythrocytic growth, LDH absorbance, 72 h; at 2 µM; stronger effect = higher value
# [5] = target: Calcium-dependent protein kinase 1 (Plasmodium falciparum (isolate 3D7)) (UniProt P62344); assay: PfCDPK1 kinase inhibitors, biochemical, TCAMS library (AID 1159585; cut-off not given, nearly all actives have IC50 up to about 0.98 µM;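 note: inhibitors leave more ATP so luminescence rises with inhibition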); conditions: recombinant PfCDPK1, Kinase-Glo ATP depletion luminescence
# Calcium-dependent protein kinase 1 (Plasmodium falciparum (isolate 3D7)), sequence (P62344 whole entry, looked up): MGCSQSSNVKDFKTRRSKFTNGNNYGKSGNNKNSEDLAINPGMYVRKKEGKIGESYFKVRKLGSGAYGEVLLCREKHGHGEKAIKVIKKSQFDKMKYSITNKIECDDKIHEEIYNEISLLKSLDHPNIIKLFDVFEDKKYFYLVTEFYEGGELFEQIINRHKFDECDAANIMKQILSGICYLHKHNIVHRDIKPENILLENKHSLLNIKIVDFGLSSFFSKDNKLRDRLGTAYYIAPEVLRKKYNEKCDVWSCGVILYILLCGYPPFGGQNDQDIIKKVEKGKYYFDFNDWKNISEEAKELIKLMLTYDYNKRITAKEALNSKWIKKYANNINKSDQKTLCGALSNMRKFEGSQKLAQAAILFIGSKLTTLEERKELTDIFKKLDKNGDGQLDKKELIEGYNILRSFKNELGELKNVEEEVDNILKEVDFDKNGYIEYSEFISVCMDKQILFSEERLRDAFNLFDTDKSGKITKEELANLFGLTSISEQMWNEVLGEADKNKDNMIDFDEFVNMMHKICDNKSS
# [6] = target: Plasmodium falciparum protein kinase 6 (PK6, PF3D7_1337100) (UniProt Q8IDW1); assay: PfPK6 kinase inhibitors, biochemical, TCAMS library (AID 1159586); conditions: recombinant PfPK6, Kinase-Glo ATP depletion luminescence
# Plasmodium falciparum protein kinase 6 (PK6, PF3D7_1337100), sequence (Q8IDW1 1-305): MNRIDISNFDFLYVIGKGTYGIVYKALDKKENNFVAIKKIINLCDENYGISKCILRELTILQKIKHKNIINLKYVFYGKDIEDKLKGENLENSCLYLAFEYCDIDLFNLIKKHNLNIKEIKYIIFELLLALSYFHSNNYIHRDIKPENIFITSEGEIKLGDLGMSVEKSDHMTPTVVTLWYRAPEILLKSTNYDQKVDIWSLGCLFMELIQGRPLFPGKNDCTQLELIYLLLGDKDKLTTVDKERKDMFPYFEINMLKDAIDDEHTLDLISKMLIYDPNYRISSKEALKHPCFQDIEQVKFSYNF
# [7] = target: Protein kinase 7 (PK7), Plasmodium falciparum 3D7 (PF3D7_0213400) (UniProt Q7YTF7); assay: inhibition of Plasmodium PK7 catalytic activity – biochemical, TCAMS antimalarial set, Kinase-Glo luminescence (AID 1159587); conditions: recombinant PfPK7, Kinase-Glo ATP depletion luminescence
# Protein kinase 7 (PK7), Plasmodium falciparum 3D7 (PF3D7_0213400), sequence (Q7YTF7 1-343): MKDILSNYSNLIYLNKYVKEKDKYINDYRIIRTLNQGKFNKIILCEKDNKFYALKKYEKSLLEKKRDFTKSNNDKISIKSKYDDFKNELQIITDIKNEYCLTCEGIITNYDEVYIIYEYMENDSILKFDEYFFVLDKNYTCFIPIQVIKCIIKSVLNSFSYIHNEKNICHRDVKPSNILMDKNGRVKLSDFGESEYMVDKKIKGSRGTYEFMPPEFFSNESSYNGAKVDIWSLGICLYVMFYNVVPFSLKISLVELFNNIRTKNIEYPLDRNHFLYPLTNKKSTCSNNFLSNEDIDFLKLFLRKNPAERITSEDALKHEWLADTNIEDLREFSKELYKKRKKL
# [8] = target: Calcium-dependent protein kinase 4 (Plasmodium falciparum (isolate 3D7)) (UniProt Q8IBS5); assay: PfCDPK4 kinase inhibitors, biochemical, TCAMS library (AID 1159588; cut-off not given, nearly all actives have IC50 up to about 0.91 µM); conditions: recombinant PfCDPK4, Kinase-Glo ATP depletion luminescence
# Calcium-dependent protein kinase 4 (Plasmodium falciparum (isolate 3D7)), sequence (Q8IBS5 whole entry, looked up): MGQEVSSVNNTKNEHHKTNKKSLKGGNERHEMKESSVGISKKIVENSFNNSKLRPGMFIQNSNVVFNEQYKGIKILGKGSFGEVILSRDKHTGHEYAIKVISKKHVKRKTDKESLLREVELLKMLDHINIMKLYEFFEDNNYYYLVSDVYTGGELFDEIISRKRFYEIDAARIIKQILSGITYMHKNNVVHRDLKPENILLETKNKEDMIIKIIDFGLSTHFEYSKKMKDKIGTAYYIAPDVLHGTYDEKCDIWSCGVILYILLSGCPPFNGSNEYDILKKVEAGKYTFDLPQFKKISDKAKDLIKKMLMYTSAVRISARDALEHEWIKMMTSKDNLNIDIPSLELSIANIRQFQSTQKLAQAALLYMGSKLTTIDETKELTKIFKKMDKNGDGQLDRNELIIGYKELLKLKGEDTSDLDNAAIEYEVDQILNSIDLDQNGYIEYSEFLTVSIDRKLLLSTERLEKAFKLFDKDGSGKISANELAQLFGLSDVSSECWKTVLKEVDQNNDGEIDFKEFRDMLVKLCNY
Structure (SMILES),growth inhibition [1],inhibition [2],inhibition [3],growth inhibition [4],outcome [5],outcome [6],outcome [7],outcome [8]
C=CCOC(=O)N1CCC(CNCc2ccc(-c3ccc(-c4nc5ccc(C(F)(F)F)cc5[nH]4)cc3)cc2)C1 (stereo not drawn),98% (active),44%,-2%,103% (active),inactive,inactive,inactive,inactive
CC1CCN(C(=O)[C@H](Cc2c[nH]c3ccccc23)NS(=O)(=O)c2ccc(Cl)cc2)CC1,99% (active),-6%,0%,100% (active),inactive,inactive,inactive,inactive
CN1CCC(NCc2ccc(-c3cccc(S(=O)(=O)NCCc4ccccn4)c3)cc2)CC1,-8%,42%,-1%,84% (active),inactive,inactive,inactive,inactive
O=C(NCc1ccccc1S(=O)c1ccccc1CO)C(F)(F)F (stereo not drawn),2%,50% (active),0%,98% (active),inactive,inactive,inactive,inactive
CCOc1c(CNCCCCCCNCc2ccc3ccccc3c2OCC)ccc2ccccc12,78% (active),100% (active),6%,99% (active),inactive,inactive,inactive,inactive
N#Cc1ccc(NC(=Nc2ccccc2Br)N(C2CCCCC2)C2CCCCC2)c(O)c1,96% (active),4%,4%,99% (active),inactive,inactive,inactive,inactive
Clc1ccc(CNc2ccnc(NCc3ccc4c(c3)OCCCO4)n2)c(Cl)c1,20%,50% (active),-2%,94% (active),inactive,inactive,inactive,inactive
CC(C)(c1ccccc1)c1ccc(O)c(CN2CCOCC2)c1,88% (active),-7%,2%,99% (active),inactive,inactive,inactive,inactive
COc1ccc2c(c1C1CCN(CCCCNC(=O)c3ccc(NC(=O)c4ccc(Cl)cc4)cc3)CC1)CCCC2,99% (active),19%,-2%,101% (active),inactive,inactive,inactive,inactive
CCCCCN1CCCC1CNS(=O)(=O)c1cccc(C(=O)Nc2cccc(C#N)c2)c1 (stereo not drawn),7%,19%,-1%,90% (active),inactive,inactive,inactive,inactive
COc1ccc(Nc2nc(C)cc(NCc3ccc(-c4c(C)noc4C)cc3)n2)cc1,50% (active),48%,-5%,99% (active),inactive,inactive,inactive,inactive
CC(C)(C)c1nn(-c2ccccc2)c2[nH]c(=O)c(CNCCc3ccccc3)cc12,90% (active),-7%,0%,94% (active),inactive,inactive,inactive,inactive
CC(=O)Nc1ccc(C(=O)Nc2cccc(-c3ccc(-c4nc5ccc(F)cc5[nH]4)cc3)c2)cn1,99% (active),10%,-6%,99% (active),inactive,inactive,inactive,inactive
CCCc1nc2c(N3CC(NC(=O)/C=C/c4ccccc4)C3)cccc2n1C1CC1,68% (active),1%,0%,83% (active),inactive,inactive,inactive,inactive
Cc1cc(NCCc2ccccc2)nc(/N=C(\N)Nc2ccc(Cl)cc2)n1,100% (active),7%,4%,102% (active),inactive,inactive,inactive,inactive
O=C(Nc1ccc2c(c1)CCN2C1CCN(Cc2cc(F)cc(F)c2F)C1)c1ccco1 (stereo not drawn),95% (active),-2%,1%,96% (active),inactive,inactive,inactive,inactive
O=C(Nc1ccccc1-c1nc2ccccc2s1)C(Cl)(Cl)Cl,99% (active),12%,-7%,97% (active),inactive,inactive,inactive,inactive
N#Cc1cccc(C(O)CN(Cc2ccccc2)Cc2ccccc2)c1 (stereo not drawn),100% (active),12%,1%,101% (active),inactive,inactive,inactive,inactive
CC(C)c1ccc(NC(=O)c2ccc(NCCCN(C)Cc3ccccc3)c([N+](=O)[O-])c2)cc1,35%,21%,-2%,101% (active),inactive,inactive,inactive,inactive
Cc1nn(-c2ccnc3cc(Cl)ccc23)c(C)c1C(=O)NCc1cc(Cl)cc(Cl)c1,53% (active),-10%,-1%,97% (active),inactive,inactive,inactive,inactive
CC1(C)N=C(N)N=C(N)N1OCCSCCON1C(N)=NC(N)=NC1(C)C,81% (active),34%,-4%,95% (active),inactive,inactive,inactive,inactive

Structure (SMILES),growth inhibition [1],inhibition [2],inhibition [3],growth inhibition [4],outcome [5],outcome [6],outcome [7],outcome [8]
O=C(Nc1ccc(Cl)c(C(F)(F)F)c1)c1ccc(Cl)c([N+](=O)[O-])c1,18%,20%,-2%,87% (active),inactive,inactive,inactive,inactive
COc1ccc(C(=O)Nc2cc(Br)c3c(c2)CNCC3)cc1C(F)(F)F,4%,13%,8%,90% (active),inactive,inactive,inactive,inactive
COc1cccc(C(=O)Nc2ccc(Oc3ccc(Cl)cc3)cc2)c1,-2%,33%,-5%,92% (active),inactive,inactive,inactive,inactive
COc1ccc2nccc([C@@H](O)CN3CCC(NCCOc4ccc(F)cc4F)CC3)c2c1,68% (active),13%,-5%,101% (active),inactive,inactive,inactive,inactive
O=C(CCn1c2ccccc2c2ccccc21)NN=Cc1ccco1,-3%,6%,-3%,96% (active),inactive,inactive,inactive,inactive
CCOc1cc(C(=O)Nc2ccccc2N2CCN(S(C)(=O)=O)CC2)cc(OCC)c1OCC,80% (active),-1%,-2%,91% (active),inactive,inactive,inactive,inactive
COc1ccc(C2C(C(=O)Nc3ccc(C)c(F)c3)c3cc(OC)c(OC)cc3C(=O)N2C)cc1 (stereo not drawn),26%,6%,-2%,81% (active),inactive,inactive,inactive,inactive
CC(Nc1nncc(-c2cccc(F)c2)n1)c1ccc(F)cc1 (stereo not drawn),89% (active),4%,0%,95% (active),inactive,inactive,inactive,inactive
N#Cc1ccc(NC(=NCCc2c[nH]c3ccccc23)Nc2ccc(-c3ccccc3)cc2)c(O)c1,75% (active),6%,6%,96% (active),inactive,inactive,inactive,inactive
Cc1noc(C)c1C(=O)N1CCc2cc3nccc(N4CCN5CCC[C@H]5C4)c3cc21,9%,7%,-5%,93% (active),inactive,inactive,inactive,inactive
O=c1[nH]c(NCCCNCc2cc3c(Cl)cc(Cl)cc3[nH]2)nc2ccccc12,4%,10%,-3%,91% (active),inactive,inactive,inactive,inactive
CC(C)(C)COc1ccc2c(N)n[nH]c2c1,8%,31%,4%,90% (active),inactive,inactive,inactive,inactive
COc1ccc(CCn2c(C3CCCCC3)nc3oc4ccccc4c(=O)c3c2=O)cc1,66% (active),12%,-2%,91% (active),inactive,inactive,inactive,inactive
Cc1cc(C)cc(NC(=S)NCCCCN2CCN(c3cccc(Cl)c3)CC2)c1,13%,11%,3%,88% (active),inactive,inactive,inactive,inactive
Cc1cc2ccccc2c(CON2C(N)=NC(N)=NC2(C)C)c1C,31%,65% (active),-3%,93% (active),inactive,inactive,inactive,inactive
CCc1ccc(CN(Cc2ccc(C)cc2)Cc2ccc(NC(C)=O)cc2)cc1,79% (active),6%,-1%,89% (active),inactive,inactive,inactive,inactive
COc1ccc2nccc([C@@H](O)CN3CCC(NC(=O)/C(=C/c4ccccc4)c4ccc(-c5ccccc5)cc4)CC3)c2c1,38%,4%,0%,94% (active),inactive,inactive,inactive,inactive
CCc1cn(CCS(C)(=O)=O)c2ccc(C(=O)N[C@@H](Cc3ccccc3)[C@H](O)CNC(C)(C)CCCC(C)C)cc12,96% (active),16%,-7%,87% (active),inactive,inactive,inactive,inactive
O=C(c1cccc(Cl)c1)N1CCN(c2ccc([N+](=O)[O-])c(NC3CC3)c2)CC1,79% (active),11%,4%,100% (active),inactive,inactive,inactive,inactive
O=C(Nc1ccc(F)cc1)NC1CCN(CCCCCNC(=O)[C@@H]2C[C@H]2c2ccc(Cl)c(Cl)c2)CC1,20%,46%,-2%,101% (active),inactive,inactive,inactive,inactive

# From PubChem BioAssay
